Results: the antibiotic and cytotoxicity screens of Wong et al. (2023)
In all, about 39,000 compounds went through this assay and about 3,300 (8.5%) were called active. For the sample, actives were picked, then their nearest neighbours and some compounds at random.

Test system: HepG2
Test: cytotoxicity call (relative viability < 0.9)
Details: 10 µM

`C[C@@H]1CN([C@@H](C)CO)C(=O)Cc2cc(NC(=O)c3ccncc3)ccc2O[C@@H]1CN(C)Cc1ccc2c(c1)OCO2` was tested. Which cytotoxicity call did it give?
The cytotoxicity call was “inactive”.

How did the cytotoxicity call turn out when `CC1C(=O)CCC2C1(C)CCC1C2(C)CCC2(C)C3CC(C)(C)CCC3(C)CCC12C` (centres undefined) was run?
The cytotoxicity call was “inactive”.

`C[C@@H]1CN([C@@H](C)CO)C(=O)c2cccc(NC(=O)C3CC3)c2O[C@@H]1CN(C)Cc1ccc(Oc2ccccc2)cc1` was tested. Which cytotoxicity call did it give?
The cytotoxicity call was “inactive”.

For `C[C@@H]1CCCCO[C@@H](CN(C)Cc2ccncc2)[C@@H](C)CN([C@@H](C)CO)C(=O)c2cc(NC(=O)C3CCCCC3)ccc2O1`, which cytotoxicity call is on record?
Its cytotoxicity call is “inactive”.

`O=c1nc(NCc2cccnc2)cn[nH]1` was tested. Which cytotoxicity call did it give?
The cytotoxicity call was “inactive”.

For `C[C@@H]1CCCCO[C@@H](CN(C)C(=O)Cc2ccccc2)[C@@H](C)CN([C@H](C)CO)C(=O)c2cc(NC(=O)Nc3ccc(F)cc3)ccc2O1`, which cytotoxicity call is on record?
Its cytotoxicity call is “inactive”.

For `COc1ccc(NC(=O)Nc2ccc3c(c2)C(=O)N([C@@H](C)CO)C[C@@H](C)[C@@H](CN(C)Cc2ccc(C(F)(F)F)cc2)O3)cc1`, which cytotoxicity call is on record?
Its cytotoxicity call is “active”.

`COc1ccccc1CN(C)C[C@@H]1OCc2ccccc2-c2c(n(C)c3ccccc23)C(=O)N([C@H](C)CO)C[C@H]1C` was tested. Which cytotoxicity call did it give?
Its cytotoxicity call is “inactive”.

For `COc1ccc(CN(C)C[C@H]2OCCCC[C@@H](C)Oc3ccc(NC(=O)Nc4ccccc4)cc3C(=O)N([C@H](C)CO)C[C@@H]2C)cc1`, which cytotoxicity call is on record?
Its cytotoxicity call is “inactive”.

With `Cc1ccc(S(=O)(=O)N(C)C[C@@H]2Oc3ccc(NS(C)(=O)=O)cc3C(=O)N([C@@H](C)CO)C[C@H]2C)cc1` as the molecule, how does the cytotoxicity call read?
The cytotoxicity call was “inactive”.

With `C[C@@H]1CCCCO[C@H](CN(C)Cc2ccc(C(=O)Nc3ccccc3N)cc2)[C@@H](C)CN([C@H](C)CO)C(=O)c2cc(NS(=O)(=O)c3cccs3)ccc2O1` as the molecule, how does the cytotoxicity call read?
The cytotoxicity call was “inactive”.

With `COC1=C(OC)C(=O)C(C/C=C(\C)CC/C=C(\C)CC/C=C(\C)CC/C=C(\C)CC/C=C(\C)CC/C=C(\C)CC/C=C(\C)CC/C=C(\C)CC/C=C(\C)CCC=C(C)C)=C(C)C1=O` as the molecule, how does the cytotoxicity call read?
The cytotoxicity call was “inactive”.

For `COc1ccc(S(=O)(=O)Nc2ccc3c(c2)C(=O)N([C@H](C)CO)C[C@H](C)[C@@H](CN(C)CC2CCCCC2)OCCCC[C@H](C)O3)cc1`, which cytotoxicity call is on record?
Its cytotoxicity call is “inactive”.

`O=C(O)c1ccc2ccccc2c1` was tested. Which cytotoxicity call did it give?
Its cytotoxicity call is “inactive”.

`C[C@H]1CCCCO[C@H](CN(C)Cc2ccccc2)[C@@H](C)CN([C@@H](C)CO)C(=O)c2cc(NC(=O)Nc3cccc4ccccc34)ccc2O1` was tested. Which cytotoxicity call did it give?
The cytotoxicity call was “active”.

`COC(=O)[C@@H](C)S(=O)(=O)NC(=O)c1cnc2ccccn2c1=O` was tested. Which cytotoxicity call did it give?
Its cytotoxicity call is “inactive”.

Which cytotoxicity call does the source give for `COc1ccc(S(=O)(=O)N(C)C[C@H]2Oc3ccc(NC(=O)Nc4cccc5ccccc45)cc3C(=O)N([C@H](C)CO)C[C@H]2C)cc1` here?
The cytotoxicity call was “inactive”.

For `C[C@@H]1CCCCO[C@H](CN(C)Cc2ccc(C(F)(F)F)cc2)[C@@H](C)CN([C@H](C)CO)C(=O)c2cc(NS(=O)(=O)c3ccccc3)ccc2O1`, which cytotoxicity call is on record?
The cytotoxicity call was “inactive”.

Which cytotoxicity call does the source give for `C[C@@H]1CN([C@H](C)CO)C(=O)c2cc(-c3cccnc3)cnc2O[C@H]1CN(C)Cc1ccc(Oc2ccccc2)cc1` here?
The cytotoxicity call was “inactive”.

Which cytotoxicity call does the source give for `Cc1cc(CCC[C@H](CC(=O)NO)C(=O)N[C@H](C(=O)N[C@H](C)c2ccccc2)C(C)(C)C)ccc1-c1ccccc1` here?
The cytotoxicity call was “active”.

For `C[C@@H]1CN([C@@H](C)CO)C(=O)c2cccc(NS(=O)(=O)c3cn(C)cn3)c2O[C@H]1CN(C)Cc1ccncc1`, which cytotoxicity call is on record?
Its cytotoxicity call is “inactive”.

How did the cytotoxicity call turn out when `C[C@H]1CN([C@@H](C)CO)C(=O)c2cc(NC(=O)Cc3cn(C)c4ccccc34)ccc2O[C@H]1CN(C)C(=O)Nc1ccc(C(F)(F)F)cc1` was run?
Its cytotoxicity call is “inactive”.

`COc1cc(C(=O)OCCN2CCN(CCOC(=O)c3cc(OC)c(OC)c(OC)c3)CC2)cc(OC)c1OC` was tested. Which cytotoxicity call did it give?
The cytotoxicity call was “inactive”.

For `Cc1noc(C)c1NC(=O)Nc1ccc2c(c1)C(=O)N([C@@H](C)CO)C[C@@H](C)[C@@H](CN(C)Cc1ccc(C(F)(F)F)cc1)O2`, which cytotoxicity call is on record?
The cytotoxicity call was “inactive”.

For `CN1C(=O)c2cc(NC(=O)c3ccc(F)cc3)ccc2OC[C@@H]2O[C@@H](CC(=O)N3CCOCC3)CC[C@H]21`, which cytotoxicity call is on record?
Its cytotoxicity call is “active”.

For `C[C@H]1CN([C@@H](C)CO)C(=O)c2cc(NS(=O)(=O)c3ccccc3)ccc2O[C@@H]1CN(C)Cc1ccc(Oc2ccccc2)cc1`, which cytotoxicity call is on record?
The cytotoxicity call was “inactive”.

`C[C@H]1CN([C@@H](C)CO)S(=O)(=O)c2ccc(C#CCC3CCCC3)cc2O[C@@H]1CN(C)C(=O)CN(C)C` was tested. Which cytotoxicity call did it give?
Its cytotoxicity call is “inactive”.

For `C[C@H]1CN([C@@H](C)CO)C(=O)c2cccc(NC(=O)Nc3ccc(F)cc3)c2O[C@H]1CN(C)Cc1ccc(-c2ccccc2)cc1`, which cytotoxicity call is on record?
Its cytotoxicity call is “inactive”.

`CC(C)NC(=O)Nc1ccc2c(c1)C(=O)N([C@H](C)CO)C[C@@H](C)[C@@H](CN(C)S(=O)(=O)c1ccc(Cl)cc1)O2` was tested. Which cytotoxicity call did it give?
Its cytotoxicity call is “inactive”.

`COc1ccc2c3c(n(c2c1)C)[C@@H](CO)N(C[C@]13CN(C1)C(=O)c1ccncc1)C(=O)C1CCCCC1` was tested. Which cytotoxicity call did it give?
The cytotoxicity call was “inactive”.

For `COc1cccc(S(=O)(=O)N(C)C[C@H]2Oc3ncc(-c4cccc(C(=O)N(C)C)c4)cc3C(=O)N([C@H](C)CO)C[C@@H]2C)c1`, which cytotoxicity call is on record?
Its cytotoxicity call is “inactive”.

How did the cytotoxicity call turn out when `C[C@H](CO)N1C[C@H](C)[C@@H](CN(C)S(=O)(=O)c2cccs2)OCCCC[C@H](C)Oc2ccc(NC(=O)Cc3ccccc3)cc2C1=O` was run?
The cytotoxicity call was “inactive”.

How did the cytotoxicity call turn out when `COc1ccc(S(=O)(=O)N(C)C[C@H]2OCCCC[C@H](C)Oc3ccc(NC(=O)Nc4ccc(C(F)(F)F)cc4)cc3C(=O)N([C@H](C)CO)C[C@H]2C)cc1` was run?
The cytotoxicity call was “inactive”.

Which cytotoxicity call does the source give for `CS(=O)(=O)N1CCCn2c(nnc2Cn2cccn2)C1` here?
The cytotoxicity call was “inactive”.

Which cytotoxicity call does the source give for `C[C@@H]1CN([C@H](C)CO)C(=O)c2cc(NC(=O)CCC(F)(F)F)ccc2O[C@@H](C)CCCCO[C@@H]1CN(C)S(=O)(=O)c1ccc(F)cc1` here?
The cytotoxicity call was “inactive”.

For `CC(C)NC(=O)N(C)C[C@@H]1Oc2ccc(NC(=O)NC3CCCCC3)cc2CC(=O)N([C@H](C)CO)C[C@H]1C`, which cytotoxicity call is on record?
The cytotoxicity call was “inactive”.

How did the cytotoxicity call turn out when `C#CCOC(=O)[C@@H]1[C@@H](C(=O)O)[C@@H]2C=C[C@@H]1C2` was run?
Its cytotoxicity call is “inactive”.

Which cytotoxicity call does the source give for `C[C@@H]1CCCCO[C@H](CN(C)Cc2ccc(C(F)(F)F)cc2)[C@H](C)CN([C@@H](C)CO)C(=O)c2cc(NC(=O)c3ccncc3)ccc2O1` here?
The cytotoxicity call was “inactive”.

How did the cytotoxicity call turn out when `CC(C)NC(=O)Nc1ccc2c(c1)CC(=O)N([C@@H](C)CO)C[C@@H](C)[C@H](CN(C)S(=O)(=O)c1ccc(Cl)cc1)O2` was run?
Its cytotoxicity call is “inactive”.
